Screening results deposited in PubChem BioAssay by National Center for Advancing Translational Sciences (NCATS).
Shown are actives, neighbours in structure and some others; about 2.6% of the full set was active somewhere.
Cruzain inh Det = blocks cruzain activity in presence of Triton detergent. P25779. purified cruzain, Z-FR-AMC fluorescence, 0.01% Triton. Potency, µM, actives largely listed as inhibitors. 200,000 compounds, 0.43% hits; also: nearly all actives have a fitted effect of over 40% in size
Target sequence (P25779 123-467 limits assumed): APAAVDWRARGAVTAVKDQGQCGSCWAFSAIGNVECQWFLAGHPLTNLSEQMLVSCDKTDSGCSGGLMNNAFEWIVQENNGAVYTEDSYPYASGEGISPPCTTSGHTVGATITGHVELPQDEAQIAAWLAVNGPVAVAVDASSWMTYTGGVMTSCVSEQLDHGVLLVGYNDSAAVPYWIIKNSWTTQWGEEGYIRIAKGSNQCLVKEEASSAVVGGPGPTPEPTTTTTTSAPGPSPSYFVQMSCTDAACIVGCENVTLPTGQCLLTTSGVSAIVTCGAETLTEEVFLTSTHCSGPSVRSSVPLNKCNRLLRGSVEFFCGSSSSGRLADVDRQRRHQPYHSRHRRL
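Detergent-containing run (0.01% Triton X-100) in acetate buffer pH 5.5 with 5 mM DTT: enzyme at 1.5 nM final, 15 min compound preincubation at room temperature, then 2 uM Z-FR-AMC substrate. Activity taken as 60 s fluorescence increase at 360/450 nm.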
Cruzain inh noDet = cruzain (T. cruzi) inhibition without detergent. purified cruzain, Z-FR-AMC fluorescence, no detergent. Potency, µM, usual class: inhibitors. 200,000 compounds, 2.3% hits. AID 1476; also: nearly all actives have a fitted effect of over 40% in size
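Purified cruzain at 1.5 nM, pre-incubated 15 min with compound at room temperature in 100 mM sodium acetate pH 5.5, 5 mM DTT, 0.00005% Triton X-100. Reaction started with 2 uM Z-FR-AMC; AMC fluorescence increase over 60 s gives rate.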
Of the large screens only hits and unclear results are named; the others gave an inactive call; ! = repeats disagree. Calls follow the shape of the dose curve; as a rule, active = well fitted curve in the direction sought with a large enough effect; inconclusive = small, poorly fitted or top-dose-only effect, or another doubt; inactive = no such curve, though single readings can be large; an effect the other way counts as inactive or inconclusive.

O=C(COC(=O)C1CC(=O)N(c2ccccc2)C1)c1ccccc1 (configuration not stated)	none
COc1cc(/C=C/C(=O)c2ccc(NS(=O)(=O)c3ccc(C)cc3)cc2)cc(OC)c1O	Cruzain inh noDet inconclusive
COc1ccc([N+](=O)[O-])cc1NS(=O)(=O)c1ccccc1	none
COCCNC(=O)c1c(NC(=O)c2cc(=O)c3cc(Cl)ccc3o2)sc2c1CCCC2	none
CCC(=O)N1c2nc(-c3ccco3)nn2C2(CCCCC2)[C@@H]2CCCC[C@@H]21	none
N#Cc1c(-c2cccs2)cc(-c2cccnc2)nc1N	none
Cc1cccc(C)c1NC(=O)c1nc(S(C)(=O)=O)ncc1N(Cc1ccc(C(C)(C)C)cc1)Cc1ccco1	none
CN(C)c1ccc(C(CNC(=O)c2ccccc2Cl)N2CCc3ccccc32)cc1 (configuration not stated)	Cruzain inh noDet 32µM
O=C(NNC(=O)c1cccs1)c1ccc(Br)o1	none
Cc1cc(C)cc(-n2c(SCC(=O)Nc3ccc4c(c3)OCO4)nc3c([nH]c4ccccc43)c2=O)c1	Cruzain inh noDet 6.3µM
CCC(Sc1nncn2c1cc1occc12)C(=O)Nc1ccc(C)c(Cl)c1 (configuration not stated)	none
Fc1ccc(NC(=S)N/N=C/c2cccc(Br)c2)c(F)c1	Cruzain inh noDet 25µM
O=C(CN1CCCC1)N/N=C/c1ccc(-c2cccc(Cl)c2)o1	none
Cn1c(=O)c(-c2ccc(F)cc2)nc2cnc(OCc3ccccc3)nc21	none
O=C(Nc1ccc2nc(-c3ccc4nc[nH]c4c3)[nH]c2c1)c1cccs1	Cruzain inh Det 12.6µM, Cruzain inh noDet inconclusive
CS(=O)(=O)N1CCc2cc(-c3csc(NC(=O)C(c4ccccc4)c4ccccc4)n3)ccc21	Cruzain inh noDet 7.9µM
O=C(N/N=C/C=C/c1ccccc1)c1ccc(Br)cc1	Cruzain inh noDet 20µM
CC1CCC(NC(=O)Cn2ncc3c4ccccc4n(Cc4ccc(Cl)cc4)c3c2=O)CC1 (configuration not stated)	none
CN(C)CCCc1cccnc1	none
Cc1ccc(-c2nc3ccccc3[nH]2)cc1NC(=O)c1sc2cc(Cl)ccc2c1Cl	Cruzain inh noDet 7.9µM
COc1cc(-c2nc3nc[nH]n3c2Nc2ccc(C(C)C)cc2)ccc1O	Cruzain inh noDet inconclusive
Cc1nc2ccc(S(=O)(=O)NC(CC(C)C)C(=O)N3CCN(c4ccc(F)cc4)CC3)cc2s1 (configuration not stated)	none
CCO[Si](CCCN)(OCC)OCC	none
O=[N+]([O-])c1ccc(N/N=C/c2c[nH]c3ccccc23)cc1	Cruzain inh noDet 25µM
Oc1ccccc1Nc1nc2ccccc2n2nnnc12	Cruzain inh noDet inconclusive
O=C(Cc1sc(-c2ccccc2)nc1-c1ccccc1)Nc1ccc(Cl)cc1	Cruzain inh noDet inconclusive
NS(=O)(=O)c1ccc(CCNC(=O)c2ccc3nc(Cc4ccccc4)oc3c2)cc1	none
CN(C(=O)COC(=O)CNC(=O)c1sc2ccccc2c1Cl)c1ccccc1	Cruzain inh Det 8.91µM, Cruzain inh noDet 7.94µM
COc1cc2oc(=O)cc(-c3ccc(-c4ccc(NC(C)=O)cc4)cc3)c2c(OC)c1OC	none
Cc1ccc(OCC(=O)Nc2ccc(S(=O)(=O)N(Cc3ccccc3)c3ccccc3)cc2)cc1	Cruzain inh noDet 7.9µM
Cc1ccccc1Cn1c(=O)n(CCc2ccccc2)c(=O)c2c(C)c(C)sc21	none
Cc1ccccc1NC(=O)Cn1nc(-c2ccccc2)nc(Cc2ccccc2)c1=O	none
Cc1ccc(NC(=O)N2CCC3(CC2)Oc2ccccc2C(=O)N3Cc2ccc(F)cc2)cc1	Cruzain inh noDet inconclusive
O=P(O)(O)O[C@@H]1O[C@H](CO)[C@@H](O)[C@H](O)[C@@H]1O	none
Cc1ccc(-c2nnc(Nc3cccc(Cl)c3)c3ccccc23)cc1S(=O)(=O)N1CCCCC1	Cruzain inh noDet 7.9µM
O=C(CN1C(=O)/C(=C\C=C\c2ccccc2)SC1=S)Nc1ccc(F)cc1	Cruzain inh noDet 6.3µM
NS(=O)(=O)c1ccc(N=Nc2ncccc2O)cc1	none
Cc1ccc(S(=O)(=O)Nc2ccc3c(c2)c(C(=O)OC(C)C)c(C)n3S(=O)(=O)c2ccc(C)cc2)cc1	Cruzain inh noDet 5µM
CC(=O)Nc1ccc(-c2cc(-c3ccc(NC(C)=O)cc3)nc(-c3ccccc3)n2)cc1	Cruzain inh noDet 16µM
Cc1ccc(CN2CCSc3ccc(C(=O)NCC(C)c4ccccc4)cc32)cc1 (configuration not stated)	none
O=C(CN(c1cccc(Br)c1)S(=O)(=O)c1ccccc1)N1CCc2ccccc2C1	none
CC(C)[C@@H]1C(=O)N(S(C)(=O)=O)[C@H]2CCN(C(=O)/C=C\CN3CCCCC3)[C@@H]12	none
O=C(NCc1ccco1)c1ccc2c(=O)n(CCC3=CCCCC3)c(=O)[nH]c2c1	Cruzain inh noDet 16µM
Cc1cc(NC(=O)CSc2nc3c([nH]c4ccccc43)c(=O)n2-c2ccccc2F)no1	none
CC1CCc2nc3ncn(CC(=O)Nc4cccc(C#N)c4)c(=O)c3cc2C1 (configuration not stated)	none
CCCn1c(CNC(=O)c2cccs2)nc2ccccc21	none
COc1ccc(N2CCN(c3oc(-c4ccccc4C)nc3S(=O)(=O)c3ccccc3)CC2)cc1	Cruzain inh noDet 13µM
COc1cc(NC(=O)CN2C(=O)c3ccccc3Sc3ccc(C(=O)N4CCCC4)cc32)cc(OC)c1	Cruzain inh noDet inconclusive
